Compound activity deposited in PubChem by National Center for Advancing Translational Sciences (NCATS).
POLH inh: blocks human DNA polymerase eta activity; Q9Y253; recombinant Pol eta, fluorescent DNA replication assay; Potency, µM (doses to about 114 µM), for inactives: at the highest dose activity change, negative = inhibition, most hits filed as inhibitors; 390,000 compounds, 1.2% hits; further: on the % scale 0 is the no-effect control and ±100 the full control effect
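Pol eta (10 nM) was preincubated with compounds for 15 min at room temperature, after which fluorescent replication substrate (50 nM final) was added to start the reaction. Fluorescence was read kinetically at 0 and 10 min.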
POLK inh: blocks human DNA polymerase kappa activity; purified Pol kappa, fluorescent DNA synthesis assay, 10 min; Potency, µM (top dose mostly 107 µM), without a hit: at the highest dose activity, negative = inhibition, actives largely listed as inhibitors; Q9UBT6; 400,000 compounds, 0.53% hits; further: on the % scale 0 is the no-effect control and ±100 the full control effect
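Fluorescent qHTS in 1536-well format: enzyme (10 nM) and compound sat 15 min at room temperature before 50 nM substrate (final) was added. Signal taken at 0 and 10 min; no-enzyme buffer wells were negative controls.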
GCN5L2 inh: blocks human GCN5L2 histone acetyltransferase; Q92830; GCN5L2 HAT assay, ThioGlo1 CoA-SH fluorescence; Potency, µM (doses to about 58.9 µM), without a hit: at the highest dose activity change, negative = inhibition, usual class: inhibitors; 390,000 compounds, 0.21% hits; AID 504327; further: on the % scale 0 is the no-effect control and ±100 the full control effect
Target sequence (Q92830 whole entry, looked up): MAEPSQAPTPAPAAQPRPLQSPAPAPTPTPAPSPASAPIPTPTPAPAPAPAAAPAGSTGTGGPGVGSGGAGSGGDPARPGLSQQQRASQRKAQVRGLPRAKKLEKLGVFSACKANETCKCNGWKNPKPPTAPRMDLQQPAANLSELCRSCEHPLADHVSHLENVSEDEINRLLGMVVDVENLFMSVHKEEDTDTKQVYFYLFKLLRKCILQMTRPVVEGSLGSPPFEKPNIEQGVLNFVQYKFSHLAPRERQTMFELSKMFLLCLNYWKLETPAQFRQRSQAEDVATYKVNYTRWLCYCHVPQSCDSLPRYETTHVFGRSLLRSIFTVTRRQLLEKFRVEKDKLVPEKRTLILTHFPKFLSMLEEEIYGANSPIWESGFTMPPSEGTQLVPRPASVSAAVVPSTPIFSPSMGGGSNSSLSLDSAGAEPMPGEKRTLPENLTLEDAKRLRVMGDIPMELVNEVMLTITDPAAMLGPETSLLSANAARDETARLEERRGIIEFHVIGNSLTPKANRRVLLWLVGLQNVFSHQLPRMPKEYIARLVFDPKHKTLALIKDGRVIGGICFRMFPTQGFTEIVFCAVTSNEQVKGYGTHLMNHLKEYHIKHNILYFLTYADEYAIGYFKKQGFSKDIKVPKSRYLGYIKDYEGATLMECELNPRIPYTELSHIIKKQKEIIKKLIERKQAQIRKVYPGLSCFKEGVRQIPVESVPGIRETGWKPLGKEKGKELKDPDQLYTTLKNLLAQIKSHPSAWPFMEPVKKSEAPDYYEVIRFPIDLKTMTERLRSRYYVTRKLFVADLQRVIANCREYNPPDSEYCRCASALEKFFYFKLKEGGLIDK
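ThioGlo1-coupled HAT assay: 20nM GCN5L2, 70uM acetyl-CoA, 75uM H3(1-25) peptide, pH 7.5. Fluorescence read at 340/540nm at start and after 20 min at room temperature.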
POLB inh: DNA polymerase beta (human) inhibition; P06746; 340,000 compounds, 1.3% hits; Pol beta primer extension/strand displacement, fluorescence kinetic; Potency, µM (titrated, usually from 114 µM), for the others: at the top dose activity change, negative = inhibition, hits mostly inhibitors; further: on the % scale 0 is the no-effect control and ±100 the full control effect
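Enzyme-only controls used 10 nM Pol beta; buffer lacking enzyme served as negative control. Compound preincubated 15 min, then 50 nM substrate added; 0 and 10 min reads at room temperature.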
GLS inhibitor: glutaminase GLS (human) inhibition; O94925; GLS enzymatic activity, qHTS titration; Potency, µM (top dose mostly 45.5 µM), without a hit: top-dose activity change, negative = inhibition, hits mostly inhibitors; 410,000 compounds, 0.21% hits; AID 624170; further: on the % scale 0 is the no-effect control and ±100 the full control effect
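hKGA in 45 mM KH2PO4 (pH 8.2), 0.02% Tween-20 with compound, then 1mM L-Glutamine (stock as added) plus glutamate oxidase/HRP/Amplex red coupling mix. Fluorescence read initially and after 30 min at RT; signal change reflects glutamate formation.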
Pol iota inh: blocks human DNA polymerase iota activity; Pol iota fluorescent replication assay, 10 min; AID 588590; Q9UNA4; Potency, µM (top dose mostly 115 µM), for the others: at the top dose activity, negative = inhibition, hits mostly inhibitors; 390,000 compounds, 1% hits
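Fluorescent replication assay read twice, at 0 min and 10 min after adding 50 nM (final) substrate. Enzyme (10 nM) and compounds were first incubated 15 min at room temperature; enzyme-free buffer wells were negative controls.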
Active calls of the source: *; u = inconclusive; x = not tested or not shown; ! = repeats disagree; [ ] = another dose, or the depositor's remark. Rows were chosen to be rich in hits. Some 2.4% of all compounds tested hit in one or more screens of this group. The call rests on the fitted dose curve; in most records, active means well fitted inhibition curve with a large enough effect; inconclusive means small, poorly fitted or top-dose-only effect, or another doubt; inactive means no such curve, though single readings can be large or run the other way. Potency means the concentration at half of the fitted maximal effect.

SMILES	POLH inh	POLK inh	GCN5L2 inh	POLB inh	GLS inhibitor	Pol iota inh
CCCCC1=CC2=C(c3ccco3)C(=O)C(C)(OC(=O)c3ccc(OC)cc3)C(=O)C2=CN1Cc1ccc2c(c1)OCO2 (stereo not given)	6%	-7%	-16%	35µM*	7%	u
Cc1ccc(-c2c(C#N)c(N)n3c(nc4ccccc43)c2C#N)cc1	u	-10%	-6%	-10%	11%	u
Clc1ccccc1COc1ccc(/C=N/n2cnnc2)cc1	-1%	-24%	2%	32µM*	-1%	10%
O=C(COc1ccccc1)Nc1sc2c(c1C(=O)NCc1cccnc1)CCCC2	u	-13%	-1%	35µM*	-23%	u
O=Cc1ccc(O)cc1	x	1%	x	x	x	-2%
COC(=O)CN1C(=O)S/C(=C/c2ccc(N3CCCCC3)o2)C1=O	u	-4%	-14%	4%	-23%	u
CCOc1cc(/C=C2/C(=N)N3C(=NC2=O)SN=C3S(=O)(=O)C(C)C)ccc1OC(=O)c1ccco1	45µM*	-10%	-23%	-1%	23%	4%
COCCCNC(=O)c1ccc(Cn2c(=O)c3ccccc3n(CC(=O)Nc3c(C)cccc3C)c2=O)cc1	-11%	-32%	-4%	50µM*	-5%	89µM*
O=C(Cc1cc(=O)oc2cc(O)ccc12)NCC1CCC(C(=O)O)CC1 (stereo not given)	u	-14%	28µM*	20%	-11%	19%
COc1cccc(CNC(=O)CCCn2ncn3c(cc4occc43)c2=O)c1OC	-7%	-26%	-4%	-5%	7%	53%
Cc1cc(C)c(N(Cc2ccccc2)S(=O)(=O)c2ccc(OCCNC(=O)c3cc4ccccc4o3)cc2)c(C(=O)NO)c1	x	-7%[60.1 µM]	-9%	x	x	x
CC(=O)NC1=C(C#N)CCC1	x	10%	x	x	x	17%
O=C1C=C(c2ccccc2)CC(c2cccs2)C1n1cnc([N+](=O)[O-])c1 (stereo not given)	u	-15%	-1%	50µM*	u	-20%
O=C(N/N=C/c1ccoc1)c1ccccc1	u	-38%	-11%	20µM*	-15%	u
Cc1ccc(OCCSc2nc(-c3ccccc3C)nc3cc(=O)[nH]n23)cc1Cl	89µM*	u	-6%	u	2%	u
O=S(=O)(Nc1nc2n(n1)C(c1ccc(F)cc1)C=C(c1ccccc1)N2)c1ccc(Cl)cc1 (stereo not given)	u	-11%	-2%	-16%	u	22%
CS(=O)(=O)N1N=C(c2ccccc2)CC1c1ccc2c(c1)OCO2 (stereo not given)	32µM*	-6%	-7%	u	2%	-1%
Cc1ccc(C)c(S(=O)(=O)c2nnn3c2nc(NCc2ccc4c(c2)OCO4)c2sccc23)c1	-10%	3%	-10%	9%	-4%	13%
O=C1C=C(O)c2cccc(O)c2C1=O	35µM*	u	u	20µM*	-3%	u
CC(=O)Nc1ccc(/C=C/c2sc3ccccc3[n+]2CCCCI)cc1	x	45µM*	x	x	x	79µM*
CCOc1cc(CNc2cccc3ccccc23)cc(Br)c1OCC(=O)NC(C)(C)C	-18%	-8%	-8%	79µM*	-13%	46%
CC(=O)Nc1ccc(NC(=O)CSc2ccc(-c3ccco3)nn2)cc1	-12%	-26%	-12%	40µM*	17%	u
Cc1ccc(OCc2nc(-c3ccc(C(=O)NCCc4ccc(Cl)cc4)cc3)oc2C)cc1	2%	11%	-1%	38%	5%	8%
N#CCSc1ccccc1NC(=O)COc1ccc(-c2nnco2)cc1	-22%	-4%	-1%	x	-1%	38%
COCCN1C(=O)CC(NNC(=O)c2ccc(S(=O)(=O)N3CCCC3)cc2)C1=O (stereo not given)	1%	-2%	7%	-2%	10µM*	27%
SMILES	POLH inh	POLK inh	GCN5L2 inh	POLB inh	GLS inhibitor	Pol iota inh
O=C1SC(SCc2ccccc2)=N/C1=C\c1ccc(C(=O)O)cc1	1%	-33%	-6%	4%	-23%	-2%
O=C(NCc1ccccn1)C1CCN(S(=O)(=O)c2cnc[nH]2)CC1	18µM*	u	1%	3%	u	u
Cc1nn2c(=O)cc(COC(=O)c3ccc(NC(=O)c4cccs4)cc3)nc2s1	-10%	-4%[60.1 µM]	2%	29%	-11%	0%
Cc1ccc(OCC(=O)N/N=C/C=C/c2ccco2)c(Br)c1	-6%	79µM*	-25%	-23%	11%	50µM*
O=C1/C(=C\c2ccc(Br)o2)Cc2ccccc21	u	-9%	-7%	40µM*	-13%	u
Cc1snc(S(=O)(=O)/C(C#N)=N\Nc2ccccc2)c1C#N	-9%	6%	x	23%	2%	u
CCc1sc(C(=O)NCCc2ccc(S(N)(=O)=O)cc2)cc1C	-7%	-14%	-2%	83%	0%	u
O=C(OCCN1CCOCC1)c1ccccc1	-3%	-3%	-2%	34%	1%	37%
COc1cccc(-n2c(SCC(=O)NCCC3=CCCCC3)nc3n[nH]c(C)c3c2=N)c1	u	-7%	3%	8%	20µM*	7%
CCc1cc2c(=O)n(Cc3ccco3)c(SCC(=O)NC3CCS(=O)(=O)C3)nc2s1 (stereo not given)	0%	-28%	-5%	u	1%	u
CC(=C\c1ccco1)/C=C1/SC(=S)N(CC(=O)O)C1=O	40µM*	u	-10%	20µM*	-1%	u
O=C(O)c1cccc(S(=O)(=O)Nc2cccc(S(=O)(=O)N3CCCCCC3)c2)c1	2%	-16%	-2%	4%	0%	89µM*
Cc1ccc(NC(=O)CCN2C(=O)c3ccccc3Sc3ncccc32)c(Cl)c1	9%	-6%	-3%	-25%	-3%	-13%
CC(C)C(NC(=O)C(CC(=O)O)NC(=O)C(CCCCN)NC(=O)C(N)CCCN=C(N)N)C(=O)NC(Cc1ccc(O)cc1)C(=O)O (stereo not given)	x	-4%[19.4 µM]	-7%	x	52%	x
Cc1ccc(-n2c(C)nn(Cc3ccc([N+](=O)[O-])cc3)c2=O)cc1	-14%	-11%	-11%	41%	12%	5%
COC(=O)\C(C(C)=O)=C(/C=C/C=C/N(C)C)N(C)C	14µM*	u	-6%	22µM*	-30%	u
O=C(CSc1ccsc1[N+](=O)[O-])N1CCN(c2ccccn2)CC1	50µM*	u	-11%	u	-4%	45µM*
COc1cc([N+](=O)[O-])ccc1NC(=S)NNC(=O)c1ccc2c(c1)OCO2	u	8%	-17%	-22%	0%	19%
COc1ccc2c(c1)c(CC(=O)Nc1ccc(C(C)=O)cc1)c(C)n2C(=O)c1ccc(Cl)cc1	u	-8%	-2%	14%	-6%	-13%
COc1cc2ccccc2cc1C(=O)Nc1ccc(O)cc1	-3%	-6%	-26%	22µM*	12%	66%
O=c1cc(COc2ncnc3ccccc23)nc2sccn12	-7%	-26%	-1%	u	6%	28µM*
